Results: the supplement of paper PMC6555819

Columns and labels:
Experiment in all cases: PBM binding z-score (relative to random genomic background probes); higher = stronger binding; sequences stand for … in GC…GCGATTGACAGCGTAGAATGAAGG
[1] = test system: FXR:RXRa (NR concentration 270 nM, RXRa partner concentration 90 nM)
Outline: (§1)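 Regression normalization was applied to scanned fluorescence from custom Agilent 4×180K protein-binding microarrays. Before scanning, arrays were incubated 1 h with ligand-free nuclear receptor dimers, and binding was detected with antibodies against each partner (one per run). Binding z-scores use the random background probes as reference.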

[2] = test system: LXRa:RXRa (NR concentration 270 nM, RXRa partner concentration 90 nM)
Outline: as §1

[3] = test system: LXRa homodimer (NR concentration 270 nM)
Outline: as §1

[4] = test system: LXRb:RXRa (NR concentration 270 nM, RXRa partner concentration 90 nM)
Outline: as §1

[5] = test system: LXRb homodimer (NR concentration 270 nM)
Outline: as §1

[6] = test system: PPARa:RXRa (NR concentration 270 nM, RXRa partner concentration 90 nM)
Outline: as §1

[7] = test system: PPARg:RXRa (NR concentration 180 nM, RXRa partner concentration 90 nM)
Outline: as §1

[8] = test system: PPARg:RXRa 270nM:90nM, anti-RXR (NR concentration 270 nM, RXRa partner concentration 90 nM)
Outline: as §1

[9] = test system: PPARg:RXRa 30nM:10nM, anti-RXR (NR concentration 30 nM, RXRa partner concentration 10 nM)
Outline: as §1

[10] = test system: PPARg:RXRa 90nM:30nM, anti-RXR (NR concentration 90 nM, RXRa partner concentration 30 nM)
Outline: as §1

Row | Sequence | PBM binding z-score [1] | PBM binding z-score [2] | PBM binding z-score [3] | PBM binding z-score [4] | PBM binding z-score [5] | PBM binding z-score [6] | PBM binding z-score [7] | PBM binding z-score [8] | PBM binding z-score [9] | PBM binding z-score [10]
1 | CGAACTAAGTCATCCAGGACAGTGAATACATTGA | 0.0178 | -0.0444 | 0.135 | -0.252 | -0.311 | 0.0393 | 0.532 | 0.277 | 0.283 | 0.237
2 | CGTCAAAGTTCAACTAATGTAACGTAAAGCACGC | 7.05 | 6.09 | 4.93 | 4.21 | 2.34 | 4.77 | 4.72 | 5.26 | 2.95 | 4.56
3 | CGAACTACGTCAAAGGACAGTGAAAGGCGACGTA | -0.5 | -0.431 | -0.3 | -0.675 | -0.597 | 0.0872 | 1.15 | 1.53 | 0.179 | 1.25
4 | CGAACTGGGTCACCAGGACAGTGAAGAGGTTGGA | 3.32 | 1.63 | -0.247 | 1.24 | -0.906 | 4.99 | 8.62 | 6.73 | 4.52 | 6.31
5 | CGAACTAAGTCAAAGGACAGTGAAAGGCGACGTA | -0.166 | -0.175 | -0.153 | -0.345 | -0.704 | 1.52 | 2.74 | 4.16 | 1.7 | 3.85
6 | CGAACTAGGTCAAAGGACAGTTAAAGGCGACGTA | 4.01 | 2.69 | 0.333 | 1.95 | -0.158 | 5.58 | 10.5 | 8.8 | 7.97 | 9.57
7 | CGAACTAGGTGATTGACAGGACAGTGAATAGTAA | 0.0682 | -0.0591 | 0.0308 | -0.196 | -0.394 | 1.81 | 2.2 | 1.57 | 0.548 | 1.06
8 | TCTGCTAGGTCAGGTGGTCAGCTAACGAGCTGCC | 1.39 | 0.774 | -0.474 | 0.66 | 0.161 | 1.89 | 1.01 | 2.36 | 1.38 | 1.98
9 | CGTCCAAGGTCAAGGTGAGTGAAAGAGACTCGAA | 7.1 | 4.92 | 0.292 | 3.92 | 0.281 | 5.71 | 5.33 | 5.61 | 2.05 | 4.04
10 | TAGCCTAGGTCAAGCGGGCCAGTATAGTGTCGGC | 4.12 | 3.15 | 0.0899 | 1.78 | -0.385 | 3.62 | 2.12 | 2.59 | 0.103 | 1.32
11 | CGGACTAGGTCACCAGGACAGTGAAGAGGTTGGA | 3.78 | 2.23 | -0.177 | 1.34 | -0.742 | 4.41 | 8.1 | 6.5 | 4.18 | 5.97
12 | AATACAGGGTCACTAGGCCCGAGTAGGTACGAAT | 6.16 | 4.62 | 0.516 | 3.53 | 0.618 | 5.37 | 6.32 | 5.26 | 2.34 | 4.04
13 | CCTACTGGGCCATACAGAGGTCATTGATCATATG | 2.83 | 4.1 | 5.31 | 3.73 | 0.274 | 3.89 | 2.98 | 3.58 | 1.03 | 2.85
14 | CCTAGTTGGTCAAGGTAACACACGCTATAGGTAC | 0.638 | 0.459 | 0.594 | 0.713 | 0.295 | 0.749 | 1.08 | 1.32 | 0.57 | 0.891
15 | CCTTACGGGTCACTCTAGGTTATAGCATCGGAGT | 5.09 | 7.69 | 1.83 | 5.58 | 0.329 | 4.68 | 3.33 | 3.69 | 1.3 | 2.76
16 | CATACCGGGTCAGCTAGGCCAGAGTAGGGACGGC | 2.5 | 1.78 | -0.499 | 1.04 | -0.0141 | 3.1 | 2.07 | 1.87 | 0.181 | 0.975
17 | TTACAAAGGTGAAAGGTCGTTGATGCACGCCTTG | 5.91 | 4.66 | 0.507 | 4.08 | -0.0513 | 6.21 | 9.23 | 8.27 | 8.34 | 8.62
18 | ATGTGTAGGTTAGGGTCATTCAGAAAGTAGGGAA | 5.11 | 4.15 | 1.8 | 4.76 | 2.68 | 5.13 | 4.57 | 4.47 | 2.37 | 3.65
19 | ATCTCTAGGTAAAGGTCAGTGAAAGATCGATAGA | 3.48 | 3.55 | 1.74 | 3.42 | 1.54 | 4.32 | 6.77 | 6.29 | 4.39 | 6.41
20 | CGTCAAAGTTCAACTAAGGTAACTTAAAGCACGC | 7.38 | 6.11 | 4.42 | 4.16 | 1.95 | 5.47 | 5.21 | 5.69 | 2.4 | 4.39
21 | TAGCCTAGGTCCTTCAGGGGCCAGTATAGAAAGC | -0.77 | -0.784 | -0.674 | -0.628 | -0.884 | -0.292 | -0.229 | -0.451 | -0.73 | -0.359
22 | AGTCAAAGTTCACGAGGTAACGTAAGATTCAGCT | 7.1 | 6.36 | 3.51 | 4.18 | 1.13 | 5.7 | 7.78 | 7.53 | 4.79 | 7.08
23 | ATATGTAGGTTAGGGTCAATCAGAAAGTAGGGAA | 4.67 | 3.66 | 0.491 | 3.9 | 1.23 | 5.48 | 7.67 | 6.41 | 3.89 | 5.93
24 | CGAACTAGGTCAAAGGACCGTGAAAGGCGACGTA | 3.56 | 2.39 | 0.0544 | 1.48 | -0.478 | 4.99 | 8.12 | 6.9 | 5.98 | 7.29
25 | CGAACTAGGTCACCAGGACGGTGAAGAGGTTGGA | 3.75 | 2.3 | -0.206 | 1.19 | -0.86 | 5.23 | 8.37 | 6.93 | 4.31 | 6.43
